Measurements reported in paper PMC5540273 (PLoS ONE, 2017).

Experiments:
Settings in all cases: concentration: 1 μM, replicates: in singlicate; n = 1
INSR = test system: INSR
IRAK1 = test system: IRAK1
IRAK3 = test system: IRAK3
IRAK4 = test system: IRAK4
ITK = test system: ITK
[1] = test system: JAK1(JH1domain-catalytic)
[2] = test system: JAK1(JH2domain-pseudokinase)
[3] = test system: JAK2(JH1domain-catalytic)
[4] = test system: JAK3(JH1domain-catalytic)
JNK1 = test system: T1, JNK1
T1 construct: gene MAPK8

JNK2 = test system: T2, JNK2
T2 construct: gene MAPK9

JNK3 = test system: T3, JNK3
T3 construct: gene MAPK10

KIT-autoinhibited = test system: KIT-autoinhibited
KIT = test system: KIT
LATS1 = test system: LATS1
LATS2 = test system: LATS2
LCK = test system: LCK
LIMK1 = test system: LIMK1
LIMK2 = test system: LIMK2
LKB1 = test system: T4, LKB1
T4 construct: gene STK11
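Note: KINOMEscan kinase panel screen.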

SMILES | %Inh (INSR) | %Inh (IRAK1) | %Inh (IRAK3) | %Inh (IRAK4) | %Inh (ITK) | %Inh [1] | %Inh [2] | %Inh [3] | %Inh [4] | %Inh (JNK1) | %Inh (JNK2) | %Inh (JNK3) | %Inh (KIT-autoinhibited) | %Inh (KIT) | %Inh (LATS1) | %Inh (LATS2) | %Inh (LCK) | %Inh (LIMK1) | %Inh (LIMK2) | %Inh (LKB1)
Nc1n[nH]c2nnc(-c3ccccc3)c(-c3ccccc3)c12 [GW554060] | 3% | 12% | 9% | 19% | 12% | 21% | 0% | 10% | 0% | 19% | 23% | 15% | 0% | 18% | 0% | 4% | 14% | 6% | 11% | 0%
Cl.c1ccc(Cn2cnc3cc(Nc4ncnc5ccccc45)ccc32)cc1 [GW272142] | 0% | 26% | 0% | 15% | 7% | 4% | 0% | 0% | 0% | 13% | 7% | 0% | 4% | 0% | 0% | 0% | 25% | 0% | 4% | 0%
CCCNC(=O)Nc1ccc(Oc2ncnc3ccn(C)c23)cc1 | 31% | 16% | 0% | 15% | 5% | 17% | 0% | 1% | 0% | 0% | 3% | 0% | 3% | 89% | 44% | 11% | 0% | 0% | 0% | 9%
COc1cc2ncn(-c3cc(OCCCc4ccccc4)c(C(N)=O)s3)c2cc1OC [GSK205189] | 13% | 0% | 7% | 0% | 5% | 0% | 0% | 1% | 0% | 15% | 21% | 12% | 0% | 13% | 0% | 15% | 16% | 0% | 0% | 0%
O=C(NCc1cccs1)c1cc(C(=O)c2c(Cl)cccc2Cl)c[nH]1 [GW823670] | 0% | 0% | 26% | 0% | 1% | 1% | 5% | 0% | 0% | 0% | 0% | 0% | 4% | 0% | 0% | 0% | 0% | 6% | 0% | 49%
O=C(Nc1n[nH]c2cc(-c3ccccc3F)ccc12)C1CC1 [SB-733371] | 0% | 0% | 0% | 0% | 0% | 0% | 17% | 27% | 0% | 33% | 16% | 15% | 0% | 10% | 27% | 0% | 6% | 0% | 0% | 30%
CCc1ccc(-c2ccc3c(c2)-c2nn(C)cc2S(=O)(=O)N3C)cc1 | 0% | 0% | 0% | 10% | 0% | 0% | 10% | 0% | 0% | 0% | 0% | 0% | 53% | 0% | 0% | 0% | 17% | 0% | 0% | 21%
Cc1ccc(Oc2ccc(Nc3ncnc4cc[nH]c34)cc2C)cn1 | 11% | 6% | 16% | 0% | 0% | 0% | 24% | 18% | 0% | 43% | 44% | 57% | 12% | 16% | 26% | 44% | 3% | 4% | 0% | 11%
Cc1cccc(-c2nc(Nc3ccc4c(cnn4C)c3)c3ccccc3n2)n1 [GW876731] | 0% | 0% | 0% | 0% | 0% | 15% | 16% | 26% | 0% | 1% | 60% | 28% | 0% | 7% | 0% | 0% | 0% | 0% | 0% | 48%
Cc1c(Cn2c(C)nn3c(=O)cc(N4CCO[C@H](C)C4)nc23)cccc1C(F)(F)F [GSK2373690] | 0% | 23% | 14% | 24% | 26% | 21% | 0% | 14% | 0% | 18% | 27% | 17% | 0% | 13% | 0% | 0% | 15% | 5% | 0% | 0%
Fc1cccc(CSc2nnc(-c3ccc4c(c3)CCO4)o2)c1 | 23% | 21% | 6% | 100% | 16% | 11% | 0% | 0% | 3% | 8% | 4% | 4% | 6% | 5% | 20% | 31% | 0% | 0% | 0% | 16%
COC(=O)c1c(-c2ccccc2)c2cc(Br)ccc2c(=O)n1Cc1ccc(S(C)(=O)=O)cc1 | 13% | 19% | 32% | 18% | 30% | 19% | 0% | 6% | 0% | 97.2% | 98.8% | 98.6% | 6% | 54% | 31% | 30% | 0% | 0% | 0% | 0%
